Data as given in the supplement of paper PMC4206461.
Unmarked numbers belong to inactive results.

System: Pseudomonas aeruginosa PA14 dppA1-A5 penta mutant + pBBR5.DppA1 (PA14_58350)
Assay: respiration area under curve with compound as sole nitrogen source, 24 h (OmniLog AUC (arbitrary units)); higher = more respiration / better utilisation as nitrogen source
Procedure: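 Biolog Phenotype MicroArray plates PM6-PM8: each di/tripeptide is the sole nitrogen source. Tetrazolium reduction was read in the OmniLog for 24 h at 37°C and summarised as area under the respiration curve (arbitrary units). Values below 2000 count as no respiration. Strain is the SBP penta mutant complemented with DppA1 on a plasmid under its native promoter. Lys/His/Cys peptides are excluded.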

Row | SMILES | respiration area under curve
1 | CC(C)C[C@@H](NC(=O)CNC(=O)CN)C(=O)O (plate: PM8) | 232
2 | CC(C)C[C@H](NC(=O)CNC(=O)CN)C(=O)O (plate: PM8) | 3880 (active)
